Active and inactive are the calls of the source.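 How the source made its calls, unless noted: active means z-score of at least 1.8 in each of two replicates, scored against plate mean and spread of sample wells; inactive means the rest.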
Key:
[1] = target: Mitogen-activated protein kinase 7 (Homo sapiens) (UniProt Q13164); assay: ERK5 transactivation activators in reporter cells, primary screen, cell-based, HTS (AID 1508626;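 active means luciferase signal above three times the same-plate solvent-only control wells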;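 further: luciferase driven by Gal4-ERK5 fusion binding five Gal4 sites before minimal TATA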); conditions: HeLa Gal4-ERK5 transactivation, 18 h, at 5 µM, stronger effect = higher value
[2] = hESC survival regulators, cell-based (AID 493140; call rule not given here;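 further: cells exposed to compounds for four days before counting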); conditions: human embryonic stem cell survival screen; stronger effect = higher value
[3] = viability rescue of complex I mutant cybrids, primary screen, cell-based, galactose medium, ATP luminescence (AID 1645843); conditions: complex I mutant cybrid cells, 72 h, stronger effect = higher value;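 further: positive z means more ATP and so rescue of galactose-driven cybrid death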

Sequence of Mitogen-activated protein kinase 7 (Homo sapiens) (Q13164 whole entry, looked up, the tested form may be a part): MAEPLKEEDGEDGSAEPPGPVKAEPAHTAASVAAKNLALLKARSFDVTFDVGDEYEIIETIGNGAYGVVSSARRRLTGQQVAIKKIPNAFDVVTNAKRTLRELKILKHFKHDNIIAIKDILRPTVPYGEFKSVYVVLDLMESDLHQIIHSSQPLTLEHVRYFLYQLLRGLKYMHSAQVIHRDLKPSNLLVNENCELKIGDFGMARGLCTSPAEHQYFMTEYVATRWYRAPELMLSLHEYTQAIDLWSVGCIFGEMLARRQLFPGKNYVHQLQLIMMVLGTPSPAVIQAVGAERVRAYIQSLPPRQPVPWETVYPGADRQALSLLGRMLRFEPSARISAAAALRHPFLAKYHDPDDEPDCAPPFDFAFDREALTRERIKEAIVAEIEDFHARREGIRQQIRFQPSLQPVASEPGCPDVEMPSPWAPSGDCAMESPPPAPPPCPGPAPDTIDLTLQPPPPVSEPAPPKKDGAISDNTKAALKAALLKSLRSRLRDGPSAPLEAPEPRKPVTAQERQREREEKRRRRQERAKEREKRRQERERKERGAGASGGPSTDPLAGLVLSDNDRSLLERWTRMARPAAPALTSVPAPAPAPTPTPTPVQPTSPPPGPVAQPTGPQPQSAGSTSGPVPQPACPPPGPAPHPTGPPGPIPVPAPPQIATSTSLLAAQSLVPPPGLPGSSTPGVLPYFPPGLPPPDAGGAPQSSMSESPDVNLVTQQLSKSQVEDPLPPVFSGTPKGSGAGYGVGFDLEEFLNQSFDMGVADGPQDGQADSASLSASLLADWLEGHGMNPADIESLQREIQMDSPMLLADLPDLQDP

In the case of CC1(C)S[C@@H]2[C@H](NC(=O)[C@H](NC(=O)N3CCNC3=O)c3ccccc3)C(=O)N2[C@H]1C(=O)O, the luciferase signal [1] is reported as 60 AU (inactive).

For NCc1ccccc1CC(=O)N[C@@H]1C(=O)N2C(C(=O)O)=C(CSc3nnnn3CC(=O)O)CS[C@H]12, the survival [2] was 7.42 (inactive).

In the case of CC(C)(O/N=C(\C(=O)N[C@@H]1C(=O)N2C(C(=O)[O-])=C(C[n+]3ccccc3)CS[C@H]12)c1csc(N)n1)C(=O)O, the z-score [3] is reported as 0.025 (inactive).

With NC(=O)c1c(NC(=O)C2CC2)sc2c1CCCC2 the z-score [3] was 0.65 (inactive).
